# Results filed as inconclusive are left out. A call without a number means that no potency is given here. Calls of active or inactive are those of the source. Unless noted, calls follow the shape of the dose curve; as a rule, active = well fitted curve in the direction sought with a large enough effect; inconclusive = small, poorly fitted or top-dose-only effect, or another doubt; inactive = no such curve, though single readings can be large; an effect the other way counts as inactive or inconclusive.
# Legend:
# [1] = qHTS for differential inhibitors of proliferation of Plasmodium falciparum line Dd2 (AID 1882); conditions: Potency: Plasmodium falciparum Dd2 proliferation inhibition; series mostly up to 28.7 µM; also: nearly all actives have a fitted effect of over 65% in size
# In short: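 Dd2-infected erythrocytes (0.3% parasitemia, 2.5% hematocrit final) incubated with compound 72 h at 37 C, 5% CO2; lysed with saponin/Triton buffer containing SYBR Green I, incubated overnight in the dark, then read by fluorescence (485/535 nm). Normalized to 0.29 uM artemisinin and DMSO.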
# [2] = biological target: Ferritin light chain (Equus caballus) (UniProt P02791); test: qHTS Validation Assay for Identification of Novel General Anesthetics (AID 2323); conditions: horse apoferritin, anesthetic-site fluorescent probe displacement; series mostly up to 76.9 µM
# In short: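 Competitive displacement of profluorescent 1-aminoanthracene (1-AMA, 50% saturated solution in PBS) from 10 uM horse-spleen apoferritin. Compounds incubated 10 min at room temperature; fluorescence read at 380 nm excitation/535 nm emission, normalized to free 1-AMA and complex, fitted with four-parameter Hill equation.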
# [3] = biological target: RecQ-like DNA helicase BLM (Homo sapiens) (UniProt P54132); test: qHTS Validation Assay for Inhibitors of Bloom's syndrome helicase (BLM) (AID 2364); conditions: BLM helicase DNA unwinding, fluorescence, in vitro; series mostly up to 57.1 µM; also: potency is read from the fitted curve at half-maximal effect
# In short: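 Forked 20-bp duplex substrate (200 nM, TAMRA/BHQ-2) plus 2 mM ATP added after 15 min compound preincubation with 50 nM enzyme, pH 8.0, poly(dI-dC) 2.5 ug/ml. Strand separation followed by fluorescence (525/598 nm) over 2 h, normalized to enzyme-free and DMSO controls.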
# [4] = qHTS for differential inhibitors of proliferation of Plasmodium falciparum line W2 (AID 1883); conditions: Potency: Plasmodium falciparum W2 proliferation inhibition; series mostly up to 28.7 µM;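 also: potency is read from the fitted curve at half-maximal effect; parasites grown with compound for 72 h before lysis and staining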
# [5] = qHTS for differential inhibitors of proliferation of Plasmodium falciparum line HB3 (AID 1886); conditions: Potency: Plasmodium falciparum HB3 proliferation inhibition; series mostly up to 28.7 µM;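 also: parasites grown with compound for 72 h before SYBR Green readout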; also: potency is read from the fitted curve at half-maximal effect
# [6] = biological target: ATP-dependent DNA helicase Q1 (Homo sapiens) (UniProt P46063); test: qHTS Validation Assay for Inhibitors of RecQ-Like Dna Helicase 1 (RECQ1) (AID 2353); conditions: recombinant RECQ1 helicase DNA unwinding assay; series mostly up to 25.6 µM; also: potency is read from the fitted curve at half-maximal effect
# In short: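 50 nM RECQ1T1 preincubated 15 min with compound in Tris pH 8.0 buffer with MgCl2, DTT, Tween-20 and 2.5 ug/ml poly(dI-dC); started with 200 nM TAMRA/BHQ-2 forked duplex and 2 mM ATP. Unwinding read as fluorescence (525/598 nm), two reads 2 h apart.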
# [7] = qHTS Assay for Modulators of Human Peripheral Myelin Protein 22 (PMP22) Expression/Activity (AID 1967; active = well fitted curve in the direction sought with a large enough effect in the signal ratio; the % refers to the signal ratio); conditions: Cell-based PMP22 reporter, dual-color luciferase ratio, 0% = compound-free control cells, mouse Pmp22 promoter in mouse Schwann cells; series mostly up to 115 µM
# In short: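 MSC80 mouse Schwann cells stably carrying Pmp22 promoter–green click beetle luciferase plus EF-alpha–red luciferase control were dosed for 24h at 37 °C. Dual-colour luminescence was filter-overlap corrected; %Activity came from green/red ratio versus untreated cells.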
# ATP-dependent DNA helicase Q1 (Homo sapiens), sequence (P46063 whole entry, looked up): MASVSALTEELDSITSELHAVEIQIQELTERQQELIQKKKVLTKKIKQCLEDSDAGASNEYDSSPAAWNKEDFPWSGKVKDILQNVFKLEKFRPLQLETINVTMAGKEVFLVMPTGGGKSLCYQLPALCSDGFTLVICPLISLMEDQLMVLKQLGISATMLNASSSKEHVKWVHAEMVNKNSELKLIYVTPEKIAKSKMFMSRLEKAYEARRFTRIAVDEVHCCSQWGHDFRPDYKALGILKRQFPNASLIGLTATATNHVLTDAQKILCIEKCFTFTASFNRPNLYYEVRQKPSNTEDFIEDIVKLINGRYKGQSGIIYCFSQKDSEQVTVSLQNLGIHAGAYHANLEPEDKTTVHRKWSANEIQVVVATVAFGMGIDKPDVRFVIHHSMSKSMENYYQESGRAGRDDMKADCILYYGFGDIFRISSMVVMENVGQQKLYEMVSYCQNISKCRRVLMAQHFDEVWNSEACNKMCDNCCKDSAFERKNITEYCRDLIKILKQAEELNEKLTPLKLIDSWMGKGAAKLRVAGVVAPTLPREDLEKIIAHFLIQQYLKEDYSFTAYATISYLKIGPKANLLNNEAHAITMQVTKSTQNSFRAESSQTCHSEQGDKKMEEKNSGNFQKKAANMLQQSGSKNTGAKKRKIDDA
# Ferritin light chain (Equus caballus), sequence (P02791 2-175 limits assumed): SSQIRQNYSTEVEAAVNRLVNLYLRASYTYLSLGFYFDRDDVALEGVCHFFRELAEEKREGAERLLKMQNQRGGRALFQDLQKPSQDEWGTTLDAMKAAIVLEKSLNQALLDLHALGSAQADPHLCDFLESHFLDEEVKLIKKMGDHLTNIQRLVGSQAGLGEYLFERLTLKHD
# RecQ-like DNA helicase BLM (Homo sapiens), sequence (P54132 whole entry, looked up): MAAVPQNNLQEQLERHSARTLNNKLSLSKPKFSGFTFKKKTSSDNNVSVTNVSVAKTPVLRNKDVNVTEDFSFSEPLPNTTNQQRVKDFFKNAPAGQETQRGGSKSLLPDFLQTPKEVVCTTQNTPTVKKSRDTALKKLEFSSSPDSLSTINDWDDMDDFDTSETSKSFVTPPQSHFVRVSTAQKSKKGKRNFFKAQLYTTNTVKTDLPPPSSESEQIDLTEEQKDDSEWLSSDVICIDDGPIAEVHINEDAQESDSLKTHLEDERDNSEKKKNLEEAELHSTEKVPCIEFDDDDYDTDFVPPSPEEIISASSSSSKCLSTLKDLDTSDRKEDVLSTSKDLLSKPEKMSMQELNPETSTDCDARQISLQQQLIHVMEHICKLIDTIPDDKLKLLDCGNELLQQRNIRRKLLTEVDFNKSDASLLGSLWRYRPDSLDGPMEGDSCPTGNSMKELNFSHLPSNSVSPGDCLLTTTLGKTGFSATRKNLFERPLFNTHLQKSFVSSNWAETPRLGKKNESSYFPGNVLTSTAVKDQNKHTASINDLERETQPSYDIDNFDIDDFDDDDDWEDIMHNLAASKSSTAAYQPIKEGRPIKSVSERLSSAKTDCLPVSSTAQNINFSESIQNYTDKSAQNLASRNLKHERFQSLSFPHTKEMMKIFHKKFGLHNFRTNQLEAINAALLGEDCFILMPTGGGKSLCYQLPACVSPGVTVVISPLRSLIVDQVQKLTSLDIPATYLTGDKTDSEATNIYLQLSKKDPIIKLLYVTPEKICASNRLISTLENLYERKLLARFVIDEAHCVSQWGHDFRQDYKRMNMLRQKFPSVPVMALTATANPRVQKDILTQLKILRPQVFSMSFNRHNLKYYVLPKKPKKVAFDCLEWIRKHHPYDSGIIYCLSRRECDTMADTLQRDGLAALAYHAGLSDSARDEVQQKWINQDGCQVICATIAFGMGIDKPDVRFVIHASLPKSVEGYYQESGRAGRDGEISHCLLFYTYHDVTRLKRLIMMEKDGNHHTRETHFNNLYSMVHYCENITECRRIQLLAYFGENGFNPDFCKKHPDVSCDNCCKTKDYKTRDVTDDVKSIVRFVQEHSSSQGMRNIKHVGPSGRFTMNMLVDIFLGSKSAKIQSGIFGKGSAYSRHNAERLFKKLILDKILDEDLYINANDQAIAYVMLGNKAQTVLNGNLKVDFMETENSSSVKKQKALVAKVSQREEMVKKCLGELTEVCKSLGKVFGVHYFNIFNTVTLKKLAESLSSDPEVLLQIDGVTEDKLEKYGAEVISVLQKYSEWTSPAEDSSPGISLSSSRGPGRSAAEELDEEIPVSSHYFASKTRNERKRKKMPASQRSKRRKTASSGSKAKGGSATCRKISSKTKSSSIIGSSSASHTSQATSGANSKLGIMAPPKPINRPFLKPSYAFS
compound,measurement,setting,value
O=C1OC(=O)C2C3CCC(O3)C12 (configuration not stated),Potency,[1],inactive
same,Potency,[2],inactive
same,Potency,[3],inactive
Cn1c(=O)c2c(nc(/C=C/c3cccc(Cl)c3)n2C)n(C)c1=O,Potency,[4],11.2 µM (active)
same,Potency,[5],12.6 µM (active)
same,Potency,[2],inactive
same,Potency,[6],inactive
CC[C@H](NC(=O)c1c(C)c(-c2ccccc2)nc2ccccc12)c1ccccc1,Potency,[4],8.91 µM (active)
same,Potency,[5],12.6 µM (active)
same,Potency,[2],inactive
same,Potency,[6],inactive
O=C(O)C1CCNCC1,Potency,[1],inactive
same,Potency,[2],inactive
same,Potency,[6],inactive
same,Potency,[3],inactive
Cn1c(=O)c2[nH]c(-c3ccc(S(=O)(=O)O)cc3)nc2n(C)c1=O,Potency,[1],inactive
same,outcome,[7],inactive
same,Potency,[3],inactive
COc1cccc(OC)c1OCCNCC1CSc2ccccc2O1 (configuration not stated),Potency,[4],3.98 µM (active)
same,Potency,[5],12.6 µM (active)
same,Potency,[2],inactive
same,Potency,[6],inactive
same,Potency,[3],inactive
O=C1Nc2ccc(I)cc2/C1=C/c1cc(Br)c(O)c(Br)c1,Potency,[4],15.8 µM (active)
same,Potency,[5],10 µM (active)
same,Potency,[6],inactive
Nc1nc2ccc(Cl)cc2c2nc(-c3ccco3)nn12,Potency,[6],inactive
same,Potency,[3],inactive
O=c1[nH]c(=O)c2nc3ccccc3nc2[nH]1,Potency,[5],inactive
same,Potency,[2],inactive
same,Potency,[6],inactive
COc1cc(/C=C(\C#N)C(=O)c2ccc(O)c(O)c2)cc(I)c1O,Potency,[1],inactive
same,Potency,[6],4.47 µM (active)
same,Potency,[3],10 µM (active)
COc1cc([C@@H]2c3cc4c(cc3[C@H](O)C3COC(=O)[C@@H]32)OCO4)cc(OC)c1OC (some centres not stated),outcome,[7],inactive
same,Potency,[2],inactive
same,Potency,[6],inactive
same,Potency,[3],inactive
OC1(c2ccc(Cl)cc2)CCN(Cc2c[nH]c3ccccc23)CC1,Potency,[2],inactive
same,Potency,[6],inactive
same,Potency,[3],inactive
NC(N)=NC(N)=Nc1ccccc1,Potency,[1],inactive
same,outcome,[7],inactive
same,Potency,[2],inactive
same,Potency,[6],inactive
O=C(c1ccc2c(c1)OCCO2)N1CCCCC1,outcome,[7],inactive
same,Potency,[3],inactive
CCCn1c(=O)c2[nH]c(C3CCCC3)nc2n(CCC)c1=O,Potency,[1],inactive
same,Potency,[5],inactive
same,Potency,[2],inactive
same,Potency,[3],inactive
NCCNS(=O)(=O)c1cccc2c(Cl)cccc12,Potency,[4],6.31 µM (active)
same,Potency,[6],inactive
same,Potency,[3],inactive
CCCCCCCCCC[Si](C)(C)CCC(=O)NC(Cc1ccc(C)cc1)c1ccccc1 (configuration not stated),Potency,[6],inactive
Cc1ccc2c(c1)C(N1CCN(C)CC1)=Nc1cccnc1N2,Potency,[4],7.08 µM (active)
same,Potency,[5],inactive
same,outcome,[7],inactive
same,Potency,[2],inactive
same,Potency,[6],inactive
CC(/C=C/c1cccc(Oc2ccc(F)cc2)c1)N(O)C(N)=O (configuration not stated),Potency,[4],10 µM (active)
same,Potency,[6],inactive

# From PubChem BioAssay (NCATS)
